In PubChem BioAssay (NCATS):
Results filed as inconclusive are left out. Calls of active or inactive are those of the source. Unless noted, no rule for the calls is given here.

Tests used:
[1] = qHTS profiling of the MIPE4 collection as inhibitors of Plasmodium falciparum (3D7) proliferation (AID 743344);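 also: scaled between DMSO vehicle wells and 0.29 µM artemisinin as full inhibition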; settings: P. falciparum 3D7 in erythrocytes, SYBR Green DNA fluorescence, 72 h; at 28.5 µM unless noted
Outline: (§1)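 Parasite DNA was quantified by SYBR Green I fluorescence (ex 485, em 535 nm) after overnight lysis in saponin/Triton buffer at room temperature. Cultures at 0.3% parasitemia and 2.5% hematocrit were first exposed to compound for 72 h at 37 C; signals were normalised to artemisinin (0.29 uM) and vehicle wells.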

[2] = qHTS profiling of the MIPE4 collection as inhibitors of Plasmodium falciparum (DD2) proliferation (AID 743345); settings: P. falciparum Dd2 in erythrocytes, SYBR Green DNA, 72 h; at 28.5 µM unless noted
Outline: as §1

[3] = qHTS profiling of the MIPE4 collection as inhibitors of Plasmodium falciparum (DD2) proliferation (Rep 2) (AID 743346); settings: P. falciparum Dd2 in erythrocytes, SYBR Green DNA, 72 h; at 28.5 µM unless noted
Outline: as §1

[4] = qHTS profiling of the MIPE4 collection as inhibitors of Plasmodium falciparum (HB3) proliferation (AID 743347);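 also: plate controls were DMSO vehicle wells for no effect and artemisinin wells for full effect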; settings: P. falciparum HB3 in erythrocytes, SYBR Green DNA, 72 h; at 28.5 µM unless noted
Outline: as §1

[5] = High-throughput drug toxicity screening in the BPDCN cell line Gen2.2 (AID 1224824); settings: Gen2.2 BPDCN cells; at 45.8 µM (top of the series) unless noted;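 also: cells exposed to compounds for 48 h before reading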
Outline: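 CellTiter-Glo luminescence after 48 h compound exposure of Gen2.2 cells; percent activity set with DMSO as 100% and bortezomib (9.2 uM final) as 0%. Cells seeded at 500 per well, RPMI + 10% FBS, 37 °C.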

[6] = High-throughput drug toxicity screening in the BPDCN cell line Cal-1 (AID 1224825); settings: Cal-1 BPDCN cell viability, qHTS; at 45.8 µM (top of the series) unless noted
Outline: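 CellTiter-Glo luminescence after 48 h compound exposure; percent activity scaled with DMSO as 100% and bortezomib (9.2 uM final) as 0%. Cal-1 cells seeded at 500/well in RPMI, 10% FBS, no phenol red.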

[7] = qHTS assay for measurement of the activity of small molecule inhibitors on Zika virus induced Caspase-3 activity in human iPSC derived neural progenitor cells (hNPCs) (AID 1224857; active = well fitted curve in the direction sought with a large enough effect; an effect the other way counts as inactive or inconclusive; also: % of control where 0% means no effect; nearly all actives have a fitted effect of over 65% in size)
Outline: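 Zika virus (2 FFU/cell) infection of human iPSC-derived NPCs, 6 h, following 1 h compound preincubation. Read-out: Caspase-Glo 3/7 luminescence.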

[8] = qHTS assay for measurement of the activity of small molecule inhibitors on Zika virus induced Caspase-3 activity in human astrocytoma cells (AID 1224859; active = well fitted curve in the direction sought with a large enough effect; an effect the other way counts as inactive or inconclusive;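 also: plate controls were ZIKV-infected untreated cells for no effect and uninfected cells for full effect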)
Outline: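 Caspase activation in ZIKV-infected SNB-19 cells (2 FFU/cell, 6 h) measured by Caspase-Glo 3/7 luminescence after 30 min RT; compound pre-incubated 1 h; normalised to uninfected and infected controls.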

[9] = qHTS Assay for Identifying Gametocytocidal Compounds (AID 743244; active = well fitted curve in the direction sought with a large enough effect; an effect the other way counts as inactive or inconclusive;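 also: % is scaled to controls: 0 for no effect and ±100 for the full control effect; actives lower the fluorescent signal which means gametocytes are killed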); settings: P. falciparum 3D7 stage III-V gametocytes, alamarBlue, 72 h; max response: stronger effect = lower value
Outline: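 Fluorescence at Ex 525/Em 598 nm, recorded 24 h after alamarBlue addition, reports residual metabolic activity of 3D7 gametocytes (stages III–V) following 72 h compound exposure at 37 °C, 5% CO2.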

SMILES | parasite growth, % of DMSO control [1] [%] | parasite growth remaining, % of DMSO control (lower = more inhibition) [2] [%] | parasite growth, % of control (lower = inhibition) [3] [%] | growth, % of control [4] [%] | cell viability, % of control (lower = more cytotoxic) [5] [%] | viability (% of control) [6] [%] | Potency [7] | Potency [8] | max response [9]
CCCCCCNC(=O)n1cc(F)c(=O)[nH]c1=O | 59 | 32 | 30.5 | 71.2 | 106 | 33.8 | inactive | inactive | 
COc1cc(NS(=O)(=O)c2ccc(N)cc2)nc(OC)n1 | 39.3 | 96.8 | 87.6 | 91 | 129 | 104 | inactive | inactive | 22.6% (inactive)
CO[C@@H]1[C@@H](OC(N)=O)[C@@H](O)[C@H](Oc2ccc3c(O)c(NC(=O)c4ccc(O)c(CC=C(C)C)c4)c(=O)oc3c2C)OC1(C)C | 61 | 75.8 | 39.2 | 45.7 | 13.9 | 44 | inactive | inactive | 1.46% (inactive)
O=c1cc(O)c(Cl)c[nH]1 | 29 | 122 | 20.4 | 21.5 | 246 | 39.2 | inactive | inactive | 
NCCCC(O)(P(=O)(O)O)P(=O)(O)O | 96 | 107 | 114 | 117 | 169 | 97.8 | inactive | inactive | 14.9% (inactive)
CCOC(=O)[C@H](CCc1ccccc1)N[C@H]1CCc2ccccc2N(CC(=O)O)C1=O | 9.1 | 9.11 | 22.6 | 11.1 | 22.7 | 22.3 | inactive | inactive | 
CC(C)(C#N)c1cc(Cn2cncn2)cc(C(C)(C)C#N)c1 | 89.6 | 91.9 | 88.7 | 66.6 | 47 | 105 | inactive | inactive | 
COc1ccc(C(=O)CC(=O)c2ccc(C(C)(C)C)cc2)cc1 | 9.04 | 88.2 | 6.24 | 2.68 | 5.71 | 5.54 | inactive | inactive | 7.37% (inactive)
CCC(=O)O[C@]1(C(=O)CCl)[C@@H](C)C[C@H]2[C@@H]3CCC4=CC(=O)C=C[C@]4(C)[C@@]3(F)[C@@H](O)C[C@@]21C | 6.83 | 55.4 | 8.54 | 8.53 | 44.1 | 47.1 | inactive | inactive | 4.44% (inactive)
CN1CCN(c2c(F)cc3c(=O)c(C(=O)O)cn(CCF)c3c2F)CC1 | 86.6 | 95.4 | 106 | 99 | 140 | 98.4 | inactive | inactive | 1.63% (inactive)
Nc1[nH]c(=O)ncc1F | 408 | 104 | 158 | 699 | 87.4 | 22.3 | inactive | inactive | -2.11% (inactive)
